This passage reports outcome results from PubChem BioAssay (Tox21).

Inconclusive results are not listed. Active and inactive are the calls of the source. The call rests on the fitted dose curve.

The test is described as follows: qHTS assay for small molecule disruptors of the mitochondrial membrane potential - cell viability (AID 720634).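 Further: human HepG2 liver cancer cells; nearly all actives have a fitted effect of over 20% in size.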 The note with it: HepG2 viability, ATP luminescence (CellTiter-Glo), 1 h; series mostly up to 83.2 µM. From the text: U.S. Tox21 Program National Center for Advancing Translational Sciences [NCATS] NIH Chemical Genomics Center [NCGC] U.S. Environmental Protection Agency [EPA] National Institutes of Environmental Health Sciences [NIEHS] National Toxicology Program [NTP] U.S. Food and Drug Administration [FDA] Tox21 Assay Overview: Mitochondrial membrane potential (MMP), one of the parameters for mitochondrial function, is generated by mitochondrial electron transport chain that creates an electrochemical gradient by a series of redox reactions. This gradient drives the synthesis of ATP, a crucial molecule for various cellular processes. Measuring MMP in living cells is commonly used to assess the effect of chemicals on mitochondrial function; decreases in MMP can be detected using lipophilic cationic fluorescent dyes. […] The dye accumulates in the mitochondria of healthy cells as aggregates, with red fluorescence. The mitochondrial potential decreases and the dye could not accumulate in the mitochondria and remains in the cytoplasm in monomers, with green fluorescence. In addition to the mitochondrial potential assay, these cells were also used to test the cytotoxicity by determining the cell viability in the culture based on the quantitation of ATP present. The cytotoxicity was measured in the same assay well of MMP assay.
Tox21 Assay Protocol Summary: 2,000 HepG2 cells in 5 uL/well were dispensed into black, clear-bottom 1536-well plates using a Multidrop Combi (Thermo Scientific) dispenser. The assay plates were incubated for an overnight at 37 C to allow cells to attach to the wells, followed by the transfer of 23 nL compound or DMSO vehicle by a pin tool (Kalypsys). The plates were incubated for 1 hr at 37 C and 5% CO2, followed by the addition of 5 uL of 2X m-MPI dye into each well using Flying Reagent Dispenser (Aurora Discovery) and then CellTiter-Glo reagent was added at 4 uL/well and incubated 30 min at room temperature. Then luminescence intensity was quantified on a ViewLux CCD-based plate reader.
(In general: qHTS replaces the single test concentration by a dilution series.)
Consider `CN(C)C(=O)Oc1ccc[n+](C)c1`, for which the call was inactive.

Turning to `CC(C)CCCO`, the call was inactive.

Take `Cc1ccc(C(=O)c2ccc(CC(=O)O)n2C)cc1`: the result was inactive.

Consider `c1coc(CNc2ncnc3nc[nH]c23)c1`, for which the molecule was called inactive.

Take `Cc1cccc(C)c1NC(=O)CC12CCCN1CCC2`: the result was inactive.

Take `Clc1cc(Cl)c(Cl)nc1Cl`: the molecule was classed as inactive.

On to `CCCCCCCCN1CCCC1=O`, for which the result was inactive.

For `C=C(C)C(=O)OCCOCCOCCOCCOC(=O)C(=C)C`, the molecule was called inactive.

For `O=C(O)CCSCCC(=O)O`, the result was inactive.

In the case of `CC1=C(C/C=C(\C)CCC[C@H](C)CCC[C@H](C)CCCC(C)C)C(=O)c2ccccc2C1=O`, the outcome was inactive.

Turning to `COc1c(N2CCNC(C)C2)c(F)cc2c(=O)c(C(=O)O)cn(C3CC3)c12` (stereo not given), the molecule was called inactive.

For the molecule `CCN1C=CN(C)C1C` (stereo not given), the result was inactive.

Turning to `CCCCCCCCCCCCCCC(=O)O`, the call was inactive.

With `C=CC(=O)OCCCl`, the molecule was called inactive.

Turning to `COc1cc(C(=O)NCc2ccc(OCCN(C)C)cc2)cc(OC)c1OC`, the molecule was classed as inactive.

On to `CC(=O)N1C[C@H](O)C[C@H]1C(=O)O`, for which the molecule was called inactive.

With `C[N+]12CCC(CC1)C(OC(=O)C(O)(c1ccccc1)c1ccccc1)C2` (stereo not given), the molecule was classed as inactive.

`CCCCCCC1CCC(=O)O1` (stereo not given): the molecule was classed as inactive.

`CC(C)(N)C#N`: the call was inactive.

As for `CC(=O)c1cnccn1`, the molecule was classed as inactive.

Consider `CC(C)NNC(=O)c1ccncc1`, for which the outcome was inactive.

On to `c1ccc(CCc2ccccc2)cc1`, for which the outcome was inactive.

With `CCCCCC(C)N` (stereo not given), the molecule was called inactive.

On to `CCCc1nn(C)c2c(=O)[nH]c(-c3cc(S(=O)(=O)N4CCN(C)CC4)ccc3OCC)nc12`, for which the result was inactive.

As to `CC(C)(C)c1ccc(-c2ccc(C(C)(C)C)cc2)cc1`, the molecule was called inactive.

In the case of `CC(=O)OCC(=O)[C@@]1(O)[C@H](C)C[C@H]2[C@@H]3CCC4=CC(=O)C=C[C@]4(C)[C@@]3(F)[C@@H](O)C[C@@]21C`, the result was inactive.

On to `CC(C)COC(=O)c1ccc(N)cc1`, for which the result was inactive.

For `COc1ccccc1OCC1CNC(=O)O1` (stereo not given), the molecule was classed as inactive.

For the molecule `C=C(C)C(=O)OCC1CCCO1` (stereo not given), the result was inactive.

With `CC(C#N)(CCC(=O)O)N=NC(C)(C#N)CCC(=O)O` (stereo not given), the outcome was inactive.

Turning to `O=C(O)CNC(=O)c1ccc(CO)o1`, the molecule was called inactive.

Take `CC(CO)(CO)[N+](=O)[O-]`: the result was inactive.

With `CC(=O)Oc1cccc(C)c1`, the molecule was called inactive.

For `CCNS(=O)(=O)c1ccc(C)cc1`, the molecule was classed as inactive.

Turning to `CC1(C)[C@@H]2CC[C@@]1(C)[C@H](O)C2`, the molecule was classed as inactive.

With `CC(C)=CCC/C(C)=C/C#N`, the outcome was inactive.

On to `O=C(O)CC(C(=O)O)S(=O)(=O)O` (stereo not given), for which the molecule was classed as inactive.

In the case of `C=CN1CCCCCC1=O`, the molecule was classed as inactive.

With `CCCCS(=O)(=O)N[C@@H](Cc1ccc(OCCCCC2CCNCC2)cc1)C(=O)O`, the molecule was called inactive.

`Cc1ccc(-c2ncc(Cl)cc2-c2ccc(S(C)(=O)=O)cc2)cn1`: the result was inactive.
